Source: PubChem BioAssay (several laboratories)
Beta apoptosis = blocks beta cell apoptosis; INS-1E cytokine-induced death, ATP luminescence, 48 h; percent of positive-control rescue, neutral wells zero; protection from apoptosis, % (concentration not given with the values); 300,000 tested, 0.8% active;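 active = Every replicate reaches about 75%, or at least half do and their mean reaches it too, limit read from the data; inconclusive = At least half of replicates reach the limit but their mean does not; inactive = Under half of replicates reach the limit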;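 note: 0% = cytokine-treated negative control wells and 100% = positive control rescue; higher means more ATP so stronger rescue from cytokine killing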
Mdm2-MdmX inh = inhibitors of human Mdm2/MdmX interaction; 330,000 tested, 3% active; inhibition, % at 8 µM; SaOS-2 split-luciferase Mdm2/MdmX complementation, luminescence;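 active = inhibition of at least 50% at 8 µM in the primary screen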
Target sequence (O15151 whole entry, looked up): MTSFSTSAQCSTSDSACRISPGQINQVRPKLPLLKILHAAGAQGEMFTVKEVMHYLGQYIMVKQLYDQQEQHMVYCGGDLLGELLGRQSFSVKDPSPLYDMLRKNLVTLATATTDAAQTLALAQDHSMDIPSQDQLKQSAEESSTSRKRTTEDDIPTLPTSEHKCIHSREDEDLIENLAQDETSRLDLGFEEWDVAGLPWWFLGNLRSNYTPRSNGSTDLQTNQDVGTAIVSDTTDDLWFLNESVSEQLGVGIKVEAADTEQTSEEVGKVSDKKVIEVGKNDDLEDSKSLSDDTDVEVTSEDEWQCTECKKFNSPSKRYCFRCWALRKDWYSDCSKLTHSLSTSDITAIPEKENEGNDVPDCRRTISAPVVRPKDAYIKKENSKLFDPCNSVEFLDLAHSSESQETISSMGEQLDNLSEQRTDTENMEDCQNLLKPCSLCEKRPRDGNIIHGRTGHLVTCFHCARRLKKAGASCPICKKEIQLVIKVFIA
Target sequence (Q00987 whole entry, looked up): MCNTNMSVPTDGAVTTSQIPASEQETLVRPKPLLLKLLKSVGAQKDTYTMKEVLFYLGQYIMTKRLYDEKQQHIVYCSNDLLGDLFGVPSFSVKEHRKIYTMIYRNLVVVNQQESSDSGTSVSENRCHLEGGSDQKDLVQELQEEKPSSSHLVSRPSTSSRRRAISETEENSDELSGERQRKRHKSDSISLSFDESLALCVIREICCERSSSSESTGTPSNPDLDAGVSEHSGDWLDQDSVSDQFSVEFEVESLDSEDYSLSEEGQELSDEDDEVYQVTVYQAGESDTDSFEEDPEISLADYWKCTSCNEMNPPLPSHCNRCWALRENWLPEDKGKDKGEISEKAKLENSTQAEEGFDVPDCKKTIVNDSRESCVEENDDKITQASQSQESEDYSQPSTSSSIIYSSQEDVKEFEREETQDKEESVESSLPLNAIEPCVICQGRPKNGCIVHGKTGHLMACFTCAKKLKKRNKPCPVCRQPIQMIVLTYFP
CSC inhib = blocks cancer stem cells; cancer stem cell-like cells viability, luminescence; inhibition, % at 7.5 µM; 300,000 tested, 1.1% active; AID 2717; in the data active = inhibition above about 75%; inconclusive = no clear call, values can overlap the other calls; tested in HMLE shEcad cells
aSyn UTR inh = 5' untranslated region of α-synuclein, MLPCN primary screen; alpha-synuclein 5'UTR reporter, inhibitor activity; inhibition, % (tested at 7.5 µM); 300,000 tested, 0.82% active; AID 1813; in the data active = inhibition above about 60%; inconclusive = no clear call, values can overlap the other calls;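 note: H4 neuroglioblastoma cells stably carrying SNCA 5'UTR luciferase fusion; 0% = DMSO wells and 100% = positive control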
Bfl-1 A1 inh = inhibitors of the anti-apoptotic protein A1, read as caspase activation; AID 2462; 330,000 tested, 0.066% active; caspase activation, % (test concentration not listed); MEF A1-2A-BIM cells, Caspase-Glo 3/7 luminescence, 3 h; percent of clofoctol response, vehicle zero;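 active = over half of replicate activation scores above 10%, or exactly half above 10 with the replicate mean above 10; inconclusive = replicate mean below 10 yet half the replicates above 10; inactive = over half of replicates below 10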
Mdm2 MdmX conf = human Mdm2/MdmX binding inhibition, confirmed; 10,000 tested, 55% active; AID 489028; luminescent assay; shares compounds with Mdm2-MdmX inh; inhibition, % at 8 µM; in the data active = inhibition above about 40%
Full FLuc ctr = counter-screen for Mdm2/MdmX inhibitors: full-length luciferase; inhibition, % at 8 µM; shares compounds with Mdm2-MdmX inh; AID 504607; 6,200 tested, 77% active; SaOS-2 full-length luciferase counterscreen, luminescence;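 active = mean inhibition at 8 µM reaching about 37%, which flags the compound as non-specific, limit read from the data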;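 note: p53-null SaOS-2 cells with luciferase driven by a doxycycline-inducible promoter; compound on cells about two nights before reading with doxycycline added after day one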
* marks the source's active call; other numbers are inactive results; u = inconclusive; x = no result given. Hits are enriched below; roughly 4.1% of the tested compounds scored in any of these assays.

SMILES | Beta apoptosis | Mdm2-MdmX inh | CSC inhib | aSyn UTR inh | Bfl-1 A1 inh | Mdm2 MdmX conf | Full FLuc ctr
COc1ccc(N=CC2=C(Nc3ccc(OC)cc3)c3c(C)nn(-c4ccccn4)c3CC2)cc1 | 109.7* | 90.3* | x | x | -0.4 | 71.7* | 22.0
Cc1ccc2nsnc2c1NC(=O)c1ccc(-c2cc(Cl)ccc2Cl)o1 | 46.6 | 60.4* | -17.9 | 54.4 | 0.1 | 23.1 | x
COc1cc(/C=N/NC(=S)NC2CC3CC2C2C=CCC32)ccc1O (stereo not given) | 5.0 | 63.1* | 44.1 | -116.1 | 0.4 | 32.1 | x
CCc1c(C(=O)c2ccc(Cl)cc2)oc2c(C)c3oc(=O)cc(C)c3cc12 | -13.6 | 59.1* | -10.4 | 3.8 | 1.1 | 15.1 | x
COc1cc(NC(=O)c2ccc(F)cc2)ccc1NC(=O)c1cc2ccccc2o1 | x | 18.9 | -9.6 | 3.9 | 0.4 | x | x
C=CCn1c(SCC(=O)c2[nH]c(C)c(C(=O)OCC)c2C)nc2scc(-c3ccc(OC)cc3)c2c1=O | x | x | x | 46.0 | x | x | x
C/C(N)=C(/C#N)C(=O)COC(=O)c1cc(C)n(-c2ccc(F)cc2)c1C | 5.1 | 79.8* | 38.1 | -109.1 | 0.1 | 32.5 | x
Cn1nnnc1Sc1ncnc2scc(-c3cccc(S(C)(=O)=O)c3)c12 | -59.0 | 83.8* | 39.3 | x | 0.9 | 70.3* | 27.4
C=C(CC1([C@@H](NP(=O)(c2ccccc2)c2ccccc2)[C@H]2C[C@@H]2CCCC)CC1)c1ccccc1 | 38.1 | 59.1* | 123.3* | -15.9 | 1.1 | 23.0 | x
CCc1nc(N=Nc2c(O)[nH]c3ccccc23)c2c3c(sc2n1)CCC3 | 4.5 | 87.5* | 13.1 | 43.5 | 8.9* | 13.1 | x
COc1ccc(OC(=O)N2CCOCC2)cc1 | -0.7 | 0.3 | -15.3 | -14.9 | 0.4 | x | x
CCOc1cc(C(c2c(C)[nH][nH]c2=O)c2c(C)[nH][nH]c2=O)ccc1OCc1ccc([N+](=O)[O-])cc1 | 5.7 | -4.0 | 0.6 | -10.3 | -0.3 | x | x
O=C(NCc1ccc(-c2nc3ccccc3s2)cc1)c1ccc(Br)o1 | 2.4 | -51.7 | -10.0 | -14.0 | -1.2 | x | x
O=C(Nc1ccc(Cl)c(S(=O)(=O)N2CCOCC2)c1)c1ccncc1 | -5.9 | 2.7 | -5.6 | x | 1.0 | x | x
Cc1ccc(Cl)cc1N1CCN(Cc2nnnn2Cc2ccco2)CC1 | 3.3 | x | 18.5 | -2.0 | 0.2 | x | x
CCN1C(=O)/C(=C2/Sc3ccc(OC)cc3N2C)SC1=Nc1ccc(OC)cc1 | -1.9 | -0.7 | -5.0 | -33.7 | -0.5 | x | x
C/C(=N\NC(=O)C(c1ccccc1)c1ccccc1)c1ccccn1 | 87.8* | 74.8* | 28.8 | 79.9* | -1.0 | 64.2* | 49.6*
CCOC(=O)c1sc(NC(=O)c2cccc(S(=O)(=O)N3CCc4ccccc43)c2)c(C#N)c1C | 73.0 | 89.1* | 44.1 | 25.1 | -0.8 | 30.4 | x
CC(=O)[C@]1(O)Cc2c(O)c3c(c(O)c2[C@@H](O[C@H]2C[C@H](N)[C@H](O)[C@H](C)O2)C1)C(=O)c1ccccc1C3=O | 15.4 | 100.4* | 85.7* | 110.1* | u | 98.4* | 1.6
COc1cc(NC(=O)COc2cc3oc(=O)cc(C)c3cc2Cl)cc(OC)c1OC | 10.7 | 18.5 | -9.9 | -9.1 | 0.5 | x | x
CN(C)CCNC(=O)/C(=C/c1ccc(-c2ccc(Cl)cc2Cl)o1)NC(=O)c1ccccc1 | 99.4* | 100.2* | 110.0* | 29.4 | 0.3 | 99.9* | 26.3
Cn1cc(Br)c(NC(=O)/C=C/C(=O)O)n1 | -3.0 | 28.1 | -15.6 | 1.2 | 0.2 | x | x
CC[C@@]1(C(=O)OC)N[C@H](CN(C)S(=O)(=O)c2ccc(-c3ccccc3)cc2)[C@@H]2C(=O)N(Cc3ccccc3)C(=O)[C@@H]21 | x | 90.5* | x | x | x | 87.4* | 45.5*
COc1cccc(-n2c(SCC(=O)N3CCc4ccccc43)nnc2-c2c[nH]c3ccccc23)c1 | 69.3 | 74.9* | 37.5 | 25.4 | 0.4 | 48.9* | 82.7*
O=C(Cc1sc(-c2ccccc2)nc1-c1ccccc1)Nc1ccc(Cl)cc1 | 19.3 | 58.8* | 4.5 | 12.9 | -0.3 | 5.6 | x
SMILES | Beta apoptosis | Mdm2-MdmX inh | CSC inhib | aSyn UTR inh | Bfl-1 A1 inh | Mdm2 MdmX conf | Full FLuc ctr
Cc1ccc(S(=O)(=O)N2CCCCC2)cc1NC(=O)Cn1cnc2c1c(=O)n(C)c(=O)n2C | x | 17.9 | x | x | x | x | x
COc1cccc(-c2cc(CC3(O)CCN(CCCc4ccccc4)CC3)on2)c1 | x | -0.7 | 15.0 | 22.8 | 0.4 | x | x
O=C(N/N=C/c1c(-c2ccccc2)[nH]c2ccccc12)c1cccnc1 | 0.1 | 52.2* | 4.0 | -33.9 | -0.2 | 53.0* | 68.5*
O=C(CSc1nc2ccccc2c(=O)n1-c1ccccc1)N1CCc2ccccc21 | 8.4 | 54.9* | -0.6 | 20.0 | 0.9 | 68.0* | 80.6*
CCN(CC)Cc1c(C(=O)N/N=C/c2ccccn2)nnn1-c1nonc1N | -4.8 | 15.5 | x | -11.1 | -0.2 | x | x
Cc1ccc(Nc2nc(N/N=C/c3c[nH]c4ccccc34)nc(N3CCOCC3)n2)cc1 | -6.3 | 34.8 | x | 32.1 | 1.1 | x | x
COC(=O)CNc1nc(Cl)nc(NC2CCCCC2)n1 | -4.5 | 8.5 | -21.2 | -1.5 | 0.3 | x | x
CN1CCN(S(=O)(=O)c2ccc(NC(=O)Nc3cccc(Cl)c3)cc2)CC1 | -2.3 | 28.5 | x | -34.3 | -0.6 | x | x
COc1ccc(/C(N)=N/OC(=O)N2CCOCC2)cc1 | 6.3 | 61.8* | 10.4 | -6.3 | 0.3 | 25.9 | x
O=C(O)c1cccc(NC(=S)N/N=C/c2cccc(O)c2)c1 | 1.7 | 13.3 | -7.1 | u | u | x | x
COc1ccc2c(c1)OC[C@H]1[C@H]2N2C(=O)c3ccccc3NC(=O)[C@@]2(C)[C@H]1c1ccccc1 | 3.9 | 50.0* | x | x | 1.7 | 36.0 | 54.4*
COc1ccc(C(CNC(=O)c2ccc(-c3ccccc3)cc2)N(C)C)cc1OC (stereo not given) | -2.9 | -4.9 | -15.8 | -13.4 | 0.6 | x | x
Oc1ccc(CN2CCC(Cc3ccccc3)CC2)c2cccnc12 | x | 72.8* | x | 105.0* | x | 68.7* | 69.4*
CC1(CCc2ccccc2)NC(=O)N(CC(=O)Nc2ccc(OC(F)F)cc2)C1=O (stereo not given) | 4.9 | 17.7 | -8.7 | x | 0.8 | x | x
Cc1cccc(OCC(O)Cn2c(=N)n(Cc3ccccc3)c3ccccc32)c1 (stereo not given) | 1.1 | 87.6* | 26.9 | 8.8 | 0.8 | 63.5* | 64.1*
Cc1cccc(C(=O)OCC(=O)NCC2COc3ccccc3O2)c1 (stereo not given) | -1.4 | 16.1 | x | x | -0.1 | x | x
COCCn1c(SCC(=O)Nc2ccccc2F)nc2c([nH]c3ccccc32)c1=O | 5.6 | 36.4 | -15.8 | 15.9 | 0.5 | x | x
CC(=O)c1sc2nc(-c3cccs3)ccc2c1N | -5.4 | -6.9 | 14.5 | -272.1 | -0.3 | x | x
O=c1oc(C2(O)CCCCC2)cc2ccccc12 | -15.0 | 7.7 | x | x | 0.9 | x | x
CCSc1ncc(/C=N/Nc2ccc([N+](=O)[O-])cc2)n1C | x | 69.2* | 10.0 | -193.9 | -1.7 | -86.6 | x
